Measured values published in PubChem BioAssay AID485317 (Broad Institute, 2010).
The whole screen tested about 290,000 compounds, of which about 11,000 (3.8%) were called active.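 The calls were made as follows: active = mean replicate inhibition above about 79%, with every replicate also reaching it (limit read from the data); inconclusive = only one of the two criteria met; inactive = mean below limit and not every replicate reaching it.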 The entries come from a sample that favours actives as a whole.

Molecular target: FAD-linked sulfhydryl oxidase ALR (Homo sapiens) (UniProt P55789)
Experiment: inhibitors of human ALR sulfhydryl oxidase, primary screen, biochemical, H2O2 detection, HRP-luminol luminescence, single point (AID 485317)
Settings: purified ALR, DTT oxidation, stronger effect = higher value, concentration not given here

FAD-linked sulfhydryl oxidase ALR (Homo sapiens), sequence (P55789 whole entry, looked up): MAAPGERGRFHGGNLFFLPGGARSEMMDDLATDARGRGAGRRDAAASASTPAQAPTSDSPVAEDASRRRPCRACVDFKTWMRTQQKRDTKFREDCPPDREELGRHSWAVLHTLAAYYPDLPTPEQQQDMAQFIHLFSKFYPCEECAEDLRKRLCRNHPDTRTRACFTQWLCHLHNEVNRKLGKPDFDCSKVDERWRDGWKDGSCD

Structure (SMILES) | inhibition
CC(C)CC1(C)NC(=O)N(CC(=O)Nc2ccc3c(c2)OCCO3)C1=O (centres undefined) | 4.51% (inactive)
Cc1ccc(NC(=O)COC(=O)C2CC2)cc1S(=O)(=O)N1CCOCC1 | 3.43% (inactive)
Cc1csc(=O)n1CC(=O)Nc1ccc(S(C)(=O)=O)cc1 | 2.59% (inactive)
Cc1ccc(S(=O)(=O)N2CCCCC2)cc1NC(=O)[C@@H]1CCCN1C(=O)c1cccs1 | -6.24% (inactive)
CCOc1ccc(CC(=O)NCCS(=O)(=O)N2CCN(c3ccccc3)CC2)cc1 | -1.48% (inactive)
COc1ccccc1-c1nnc(-c2ccc(F)cc2)o1 | 2.91% (inactive)
CCn1c(CNc2ccc(OC)cc2)nnc1SCC(=O)c1ccc(OC)cc1 | 98.6% (active)
O=C(CNS(=O)(=O)c1ccc2c(c1)OCCCO2)N1CCN(c2ccc(F)cc2)CC1 | 3.71% (inactive)
COCC(=O)Nc1ccc(Br)cc1 | -12.4% (inactive)
Cc1ccc(CC(=O)Nc2ccc(S(=O)(=O)N3CCOCC3)cc2)cc1C | -2.53% (inactive)
CCCCOc1ccc(NC(=O)CSCC(=O)OCC)cc1 | 98.6% (active)
COc1ccc(CNC(=O)Cc2ccc(-c3ccccc3)cc2)cc1OC | -4.45% (inactive)
C[C@H]1COC(=O)[C@H](CC(=O)OC(C)(C)C)C/C=C\C[C@@H](CC(=O)N[C@H](CO)Cc2ccccc2)C(=O)N1 | 1.44% (inactive)
CCc1ccc(-c2cc(C(=O)NCc3ccco3)c3ccccc3n2)s1 | 52.8% (inactive)
Cc1ccc(/C=N/NC(=O)CSc2nc3ccccc3o2)cc1 | -3.09% (inactive)
Cc1nn(Cc2ccccc2)c(C)c1C(=O)N1CCN(CC(=O)Nc2ccccc2Cl)CC1 | -4.78% (inactive)
O=C1OC[C@@H]2CCCN2C(=O)[C@H](CC(=O)N(CCO)Cc2ccccc2)C/C=C\CC[C@@H]1Cc1ccc(F)cc1 | -10.6% (inactive)
Cc1onc(C(=O)NN)c1-c1csc(COc2ccccc2)n1 | -2.47% (inactive)
COCOc1cc(O)c(C(=O)/C=C/c2ccc(OCOC)c(OCOC)c2)c(OCOC)c1 | 94.9% (active)
COc1cccc(OCCOc2cccc(/C=N/n3cnnc3)c2)c1 | -9.36% (inactive)
CN(CC(=O)NC1CCCCC1)S(=O)(=O)c1cccc2cccnc12 | 89.5% (active)
CC(=O)Oc1cccc(N2C(=O)CC(Nc3ccc(N4CCOCC4)cc3)C2=O)c1 (centres undefined) | 97.2% (active)
Cc1ccccc1NC(=O)CSc1ccc2nnc(-c3ccccn3)n2n1 | -1.94% (inactive)
Cc1ccc(C)c(-n2c(SCC(=O)O)nc3sc4c(c3c2=O)CCCC4)c1 | 4.79% (inactive)

Structure (SMILES) | inhibition
CCCCCOc1ccc(CSC2=NCCN2)cc1[N+](=O)[O-] | 98.8% (active)
COc1ccc(C(=O)Nc2cc(S(=O)(=O)N3CCCC3)ccc2Cl)cc1 | 0.959% (inactive)
Cc1ccc2nc(NC(=O)CSc3nc(=O)n(CCCN(C)C)c4c3CCC4)sc2c1 | 97.3% (active)
CCCCNC(=O)CSc1nccn1Cc1ccccc1 | 11.9% (inactive)
CCCCN(C(=O)CSCC(=O)Nc1ccc(OC)cc1)c1c(N)n(CCC)c(=O)[nH]c1=O | 2.82% (inactive)
CC[n+]1cc(C)ccc1/C=C/c1ccc(N(C)C)cc1 | 99.4% (active)
Cc1nc2nc(C)c(CCC(=O)N3CCN(c4ccccc4)CC3)c(C)n2n1 | 92.8% (active)
CCn1c(=S)[nH]c2cc(S(=O)(=O)N3CCOCC3)ccc21 | 67.1% (inactive)
CC(C)NC(=O)c1ccc(Cl)cc1Cl | -6.81% (inactive)
O=C(NCCc1ccccc1)c1ccc2c(c1)N(Cc1ccccc1)CCS2 | 10.1% (inactive)
Cc1cc(C)nc(S/C=C/C(=O)c2ccccc2)n1 | 18.2% (inactive)
O=S(=O)(NCCCc1ccccc1)c1ccc(Br)cc1 | 2.4% (inactive)
OC(COCC1COc2ccccc2O1)CN1CCN(c2ccc(F)cc2)CC1 (centres undefined) | 81.2% (active)
COc1ccc(C)cc1NC(=O)CSc1nc(SC)ns1 | -1.75% (inactive)
CC(=O)CCC(=O)c1ccc2ccccc2c1 | -2.18% (inactive)
CCOc1ccc(-c2cc(C(=O)N/N=C/c3ccc(O)cc3)c3ccccc3n2)cc1 | 1.65% (inactive)
COc1cc(C(=O)NCC(=O)N2CC=C(c3ccccc3)CC2)cc(OC)c1OC | 3.4% (inactive)
Cc1nnc(SCc2cccc(Cl)c2)n(N)c1=O | -0.251% (inactive)
FC(F)(F)c1nnc2sc(-c3ccco3)nn12 | -7.15% (inactive)
COCCNC(=O)COc1ccc(C)c(C)c1 | 11.4% (inactive)
CC(=O)c1ccc(NC(=O)CSC(=S)N2CCCC2)cc1 | 92.8% (active)
Cc1ccc(N=Nc2c(C)[nH]n(-c3ccccc3)c2=O)cc1 | -12.7% (inactive)
NS(=O)(=O)c1ccc(NC(=O)COC(=O)CCc2c[nH]c3ccccc23)cc1 | 23.6% (inactive)
CC(=O)Nc1ccc(NC(=O)CSCc2cnn(-c3ccccc3)c2-n2cccc2)cc1 | 98.3% (active)

Structure (SMILES) | inhibition
COc1cc(N=Cc2c(O)c3ccccc3oc2=O)c(OC)cc1Cl | -4.24% (inactive)
CC(C)Oc1ccc(C(=O)NCC(=O)Nc2ccc3c(c2)CCC3)cc1 | 1.47% (inactive)
COc1ccccc1CNC(=O)COC(=O)c1cccs1 | 20.2% (inactive)
O=C(Nc1cc(S(=O)(=O)N2CCCCC2)ccc1Cl)C1COc2ccccc2O1 (centres undefined) | 0.363% (inactive)
CN(CC(=O)Nc1cccc(F)c1)C(=O)C1CC(=O)N(CCc2ccccc2)C1 (centres undefined) | -3.35% (inactive)
[O-][n+]1ccc(OCc2ccccc2)cc1 | -3.31% (inactive)
Cc1ccccc1NC(=O)C(C)OC(=O)CCC(=O)N(CC(C)C)c1c(N)n(CC(C)C)c(=O)[nH]c1=O (centres undefined) | -8.82% (inactive)
COc1ccc(Cl)cc1NC(=O)CCN1CCOCC1 | -5.1% (inactive)
O=C(COC(=O)Cc1ccc([N+](=O)[O-])cc1)NC1CCCCCC1 | 3.75% (inactive)
COc1cc(S(=O)(=O)N2CCN(C(=O)C3CC3)CC2)ccc1NC(C)=O | -5.34% (inactive)
COc1ccc(/C=C/C(=O)c2ccc(NS(=O)(=O)c3ccc(C)cc3)cc2)cc1O | 82.9% (active)
CN(C(=O)c1cccc(NC(=O)Cc2ccc([N+](=O)[O-])cc2)c1)C1CCC1 | -1.83% (inactive)
FC(F)(F)c1nc2ccccc2nc1N/N=C/c1ccc(Cl)cc1 | -14.4% (inactive)
O=C(NCCc1ccco1)c1ccc(OCc2cn3ccccc3n2)cc1 | -0.605% (inactive)
O=C(CSc1nc2ccccc2c(=O)n1-c1ccccc1F)N1CCOCC1 | -2.73% (inactive)
COc1ccc(Br)cc1/C=N/n1c(C)nnc1C | -4.68% (inactive)
O=C(COC(=O)c1cccc(Cl)c1)NC1CCCCCCC1 | -2.57% (inactive)
COc1ccc(-c2csc3ncnc(N4CCN(S(=O)(=O)c5cccc(F)c5)CC4)c23)cc1 | 0.272% (inactive)
O=C(CSc1nc(Nc2ccccc2)nc(N2CCOCC2)n1)Nc1cc(Cl)ccc1O | -0.209% (inactive)
O=C(O)c1cccc(NC(=O)c2cc(-c3cccc(Cl)c3)nc3ccccc23)c1 | 98.6% (active)
Cc1cc(C(=O)OC(C)C(=O)NC2CCCCC2C)c(C)o1 (centres undefined) | 2.82% (inactive)
O=C(CN1CCN(c2ccccc2O)CC1)NC(=O)NCc1ccccc1 | 13.1% (inactive)
Cc1ccc(NC(=O)N2CCC(c3nc4c(nnn4Cc4c(F)cccc4Cl)c(=O)[nH]3)CC2)cc1 | -5.17% (inactive)
O=C(c1ccc2ccccc2n1)N1CCN(c2ccccc2Cl)CC1 | 2.19% (inactive)

Structure (SMILES) | inhibition
COc1ccc(/C=C/C(=O)c2ccc(OC)cc2O)cc1 | -17.6% (inactive)
O=C(NCC(=O)N1CCCC(C(F)(F)F)C1)c1ccccc1F (centres undefined) | -7.32% (inactive)
CCN(CC(=O)Nc1ccc(OC)cc1)C(=O)c1ccc(Cl)c(S(=O)(=O)N2CCCC2)c1 | -0.437% (inactive)
COc1ccc(C(=O)OCC(=O)NCCCc2ccccc2)cc1OC | 1.14% (inactive)
CCOc1cc(N2CCOCC2)c(OCC)cc1NC(=O)COc1cccc(Cl)c1 | -15.1% (inactive)
O=c1[nH]c(/C=C/c2cccc(Br)c2)nc2ccccc12 | -2.23% (inactive)
CSCCC(NC(=O)COc1ccccc1)C(=O)OCCOc1ccc(F)cc1 (centres undefined) | -0.0039% (inactive)
CCNC(=O)c1cccc(NC(=O)C2CC(=O)N(CCc3ccccc3)C2)c1 (centres undefined) | -0.0795% (inactive)
O=C(CCNC(=O)c1ccc(Br)cc1)NCC(c1ccco1)N1CCCCC1 (centres undefined) | 1.52% (inactive)
Cc1ccc(C(=O)Nc2ccc3c(c2)OCCO3)cc1S(=O)(=O)N1CCOCC1 | -6.89% (inactive)
CCOC(=O)N1CCN(C(=O)CSc2nc(=O)n3cccc(C)c3n2)CC1 | 1.32% (inactive)
Cc1oc2nc(SCC(=O)NCc3cccnc3)nc(N)c2c1C | -4.94% (inactive)
Cc1nc(SCC(=O)c2ccccc2)c([N+](=O)[O-])[nH]1 | 97.8% (active)
Oc1ccc(-c2nnc(Nc3ccccc3)c3ccccc23)cc1 | 98.8% (active)
COc1ccc(NC(=O)CSc2nncc(=O)n2N)cc1OC | 87% (active)
CCCC(=O)OCC(=O)Nc1cc(Cl)ccc1[N+](=O)[O-] | -5.98% (inactive)
CCc1c(O)nc(SCC(=O)Nc2ccccc2)n(C(C)CC)c1=O (centres undefined) | 98.8% (active)
COC(=O)c1ccc(C(NC(=O)OCc2ccccc2)/C(C)=C/[C@@H](C)C(=O)NCc2ccc(OC)c(OC)c2)cc1 (some centres undefined) | -2.17% (inactive)
COc1ccc(NC(=O)CSc2nnc(C3CC3)n2C)cc1S(=O)(=O)N1CCCCC1 | -0.755% (inactive)
COc1ccc(-c2cc(-c3ccc(N)cc3)nc(N)c2C#N)cc1OC | 98.9% (active)
CN(C)c1ccc(-n2cccc2/C=C2/SC(=Nc3ccc(F)cc3)NC2=O)cc1 | -13.8% (inactive)
CCOc1cccc(/C=N/NC(=S)NCCN2CCOCC2)c1O | 49.2% (inactive)
